HepG2 viability – kills HepG2 cells in TGF-b inhibitor counter-screen. HepG2 CAGA-GFP viability, ATP luminescence, 18 h. Potency, µM (series often up to 46.1 µM), without a hit: at the highest dose activity change, negative = cytotoxicity, usual class: cytotoxic. actives 0.76% (n = 410,000)
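HepG2 CAGA-GFP cells (1000/well, DMEM with 1% FBS) received compound, then TGF-beta at 500 pg/mL final, and were incubated 18 hours at 37 degrees C. Viability was read by CellTiter-Glo luminescence. Media-only wells were set as complete cell-killing and DMSO as no toxicity.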
TGFb inhibitor – blocks TGF-b signaling; HepG2 CAGA-GFP TGF-b/SMAD3 reporter, GFP fluorescence, 18 h; TGF-beta stimulated, 500 pg/mL final; Potency, µM (titrated, usually from 46.1 µM), inactives show top-dose activity, negative = inhibition, actives largely listed as inhibitors; actives 1.2% (n = 410,000); AID 588855; note: % is set by controls: 0 for no effect and ±100 for the full control effect; nearly all actives have a fitted effect of over 65% in size
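Read-out: total well GFP (ex488/em500-530) summed from mean per-cell fluorescence. Cells: HEPG2 CAGA-GFP, 1% FBS DMEM, 18 h at 37 degrees C with 500 pg/mL final TGF-beta. Unstimulated wells served as the full-inhibition control; stimulated DMSO wells = 0%.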
ATXN2 expr inh – inhibitors of ATXN2 expression. HEK-293 ATXN2-luciferase reporter, luminescence, 24 h. Potency, µM (doses to about 57 µM), inactives show top-dose activity change, negative = inhibition, most hits filed as inhibitors. actives 0.72% (n = 360,000). AID 1745845; note: % is set by controls: 0 for no effect and ±100 for the full control effect; nearly all actives have a fitted effect of over 55% in size
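qHTS (up to 57 uM final) was run with 24 h compound exposure of reporter cells at 37 °C. Each well was multiplexed: SteadyGlo luminescence measured ATXN2-luciferase expression after a fluorogenic Gly-Phe-AFC viability readout (25 uM final).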
DT40 TDP1 no CPT – qHTS for Inhibitors of human tyrosyl-DNA phosphodiesterase 1 (TDP1): qHTS in cells in absence of CPT; AID 686978, 2013; Potency, µM (titrated, usually from 46.2 µM), for inactives: at the top dose activity change, negative = growth inhibition, most hits filed as inhibitors; actives 15% (n = 420,000); DT40 Tdp1-/- hTDP1 cells, no CPT, ATP luminescence, 48 h; note: % is set by controls: 0 for no effect and ±100 for the full control effect; nearly all actives have a fitted effect of over 55% in size
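Camptothecin absent (DMSO only). Human TDP1-complemented DT40 knockout cells, 400 cells/well, 37 °C for minimum 48 hr; ATP measured via CellTiter-Glo, 30 min dark incubation, luminescence.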
ATXN viability – viability counter-screen for ATXN expression inhibitors; S2 cells (HEK-293 line with an ATXN2-luciferase reporter) viability, CellTiter-Fluor protease fluorescence, 24 h; Potency, µM (top dose mostly 56.7 µM), actives largely listed as cytotoxic; actives 0.49% (n = 400,000); AID 651635; note: nearly all actives have a fitted effect of over 40% in size
DT40 TDP1 CPT – growth inhibition of DT40 Tdp1-/-;hTDP1 cells with camptothecin (screen for TDP1 inhibitors); chicken DT40 Tdp1-/-;hTDP1 cells + 20 nM CPT, ATP luminescence, 48 h; Potency, µM (top dose mostly 46.2 µM), inactives show at the top dose activity change, negative = growth inhibition, hits mostly inhibitors; actives 12% (n = 420,000); AID 686979; note: % is set by controls: 0 for no effect and ±100 for the full control effect; nearly all actives have a fitted effect of over 55% in size
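Chicken DT40 Tdp1-/- cells stably complemented with human TDP1 were seeded at 400 cells/well in medium containing 20 nM camptothecin, exposed to pin-transferred compounds, and grown at 37 °C for at least 48 hr. Viability was read as ATP luminescence.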
The depositor's hits bear a star; i = inactive; ? = inconclusive; nt = no result given. Sampled rows, rich in hits. Any-hit rate of the full collection: about 17%. Calls come from the whole dose curve; as a rule, active = well fitted curve in the direction sought with a large enough effect; inconclusive = small, poorly fitted or top-dose-only effect, or another doubt; inactive = no such curve, though single readings can be large; an effect the other way counts as inactive or inconclusive. Potency is the fitted concentration of half-maximal effect.

SMILES | HepG2 viability | TGFb inhibitor | ATXN2 expr inh | DT40 TDP1 no CPT | ATXN viability | DT40 TDP1 CPT
O=C(NC1CCN(Cc2ccccc2)CC1)c1ccccc1 | -25% | -3% | nt | -3% | i | -4%
CCC(C)(C)n1nnnc1C(c1ccc(O)c(OC)c1)N1CCN(c2nc3ccccc3s2)CC1 (centres undefined) | -10% | -4% | 15% | 16µM* | i | ?
COc1ccc(NC(=O)c2cc(C3CCCCN3C(=O)CCCc3ccccc3)on2)c(C)c1 (centres undefined) | -18% | -9% | -14% | -90% | i | 0.73µM*
CCCCOc1cc(C)nc(NCc2ccccc2)n1 | -29% | -29% | -13% | 16µM* | i | 4.1µM*
COc1ccc(NC(=O)C(C)Sc2ccccc2)cc1 (centres undefined) | 0% | ? | 23% | 3% | i | 9%
O=C(/C=C/c1cccs1)Nc1cccc(NC(=O)/C=C/c2cccs2)n1 | -19% | 1% | -22% | 8.2µM* | i | 12µM*
CCOc1ccc(CC(=O)Nc2nnc3n2CCS3)cc1 | -7% | 10% | 6% | -25% | i | -2%
COc1ccc(OC)c(-c2cc(C(=O)Nc3c(C)nn(Cc4ccccc4Cl)c3C)no2)c1 | -4% | ? | -20% | 23µM* | i | 15µM*
CC(C)CCNC(=O)C(=O)Nc1ccc2c(c1)N(S(=O)(=O)c1cccs1)CCC2 | 0% | 5% | 2% | 3.7µM* | i | 5.2µM*
Cc1[nH]n(-c2ccccc2)c(=O)c1C(C[N+](=O)[O-])c1ccc(Cl)cc1 (centres undefined) | -10% | -22% | -20% | 4.1µM* | i | 3.3µM*
COc1ccccc1C(=O)NC(=O)CSc1nnnn1C | -14% | 15% | nt | 3% | i | -21%
Cc1ccc(S(=O)(=O)OCC(=O)Nc2ccc(C(=O)O)c(O)c2)cc1 | 9% | ? | -8% | 5% | i | -20%
COC(=O)c1ccc(C(=O)OC)c(NC(=O)N2CC3CCCN3c3ccccc32)c1 (centres undefined) | 0% | -13% | nt | ? | nt | ?
COC(=O)[C@@]12C[C@@H](CC(=O)N3CCCC3)C(=O)N(Cc3ccccc3)C1=CCC(C)(C)C2 | nt | nt | nt | ? | nt | 23µM*
O=C(NCc1cccnc1)NC1CC(=O)N(c2ccc3c(c2)OCCO3)C1 (centres undefined) | -13% | -1% | -5% | -6% | i | 8%
CCC(=O)Oc1ccc(C(=O)Nc2ccc3c(c2)C(=O)N(C2CCCCC2)C3=O)cc1 | 3% | 13% | -3% | 15µM* | i | 21µM*
O=C(c1cc2ccccc2oc1=O)N(Cc1cccs1)Cc1cccs1 | -3% | 2% | 0% | 23µM* | i | ?
COc1ccc(-c2nn3c(-c4cccc(C)c4)nnc3s2)cc1OC | 13% | 16% | ? | ? | i | ?
COc1c(Cl)cc(Cl)cc1/C=N/NC(=O)c1nnn(-c2nonc2N)c1CN1CCC(C)CC1 | -8% | -5% | -8% | ? | i | 15µM*
CCc1nc2ccc(C(=O)NCCc3ccccn3)cn2c1N(C)CCC(C)C | -26% | -16% | -35% | 26µM* | ? | ?
CCCCCCCOc1ccc(CC(=O)NO)cc1 | 4% | 16% | nt | 10µM* | nt | 10µM*
COc1cc(/C=C(\NC(=O)c2cc(OC)c(OC)c(OC)c2)C(=O)NC(C(=O)O)c2ccccc2)cc(OC)c1OC (centres undefined) | -3% | 1% | -2% | -12% | i | 0%
CCc1cccc2c(SC(C)C(=O)NCC3CCCO3)nc(-c3ccccc3)nc12 (centres undefined) | -16% | -6% | 5% | ? | i | ?
Nc1ncnc2nc(SCC(=O)Nc3cccc(C(F)(F)F)c3)[nH]c12 | -10% | ? | -11% | -6% | i | -14%
O=C(N/N=C/C=C/c1ccccc1)c1cc2c(ccc3ccccc32)o1 | -6% | 0% | ? | 2% | i | -29%
SMILES | HepG2 viability | TGFb inhibitor | ATXN2 expr inh | DT40 TDP1 no CPT | ATXN viability | DT40 TDP1 CPT
O=C(NCCc1ccccc1)C1CCCN(S(=O)(=O)c2cccc3nsnc23)C1 (centres undefined) | -19% | -11% | -1% | 13µM* | i | ?
CCn1c(SCC(=O)N2c3ccccc3CCc3ccccc32)nnc1-c1ccc(OC)cc1 | 9% | 10% | ? | -24% | i | 0%
c1ccc(Nc2cc(-c3ccoc3)ncn2)cc1 | nt | nt | nt | -5% | nt | -22%
CCOc1ccc(/C=C/C(=O)CCC(=O)O)cc1 | -141% | -12% | 41% | -13% | i | -4%
CCC(C(=O)N1CCN(c2cc(C)ccc2C)CC1)n1nc(C)n2c(cc3occc32)c1=O (centres undefined) | -20% | ? | ? | ? | ? | ?
COc1ccccc1CCN=C(N)NS(=O)(=O)c1cc(F)ccc1F | -3% | 0% | 2% | -16% | i | ?
C/C(=C\c1ccco1)C1C(C#N)=C(N)OC2=C1C(=O)CC(C)(C)C2 (centres undefined) | -7% | ? | 6% | ? | i | 26µM*
Cc1ccccc1NC(=O)CN1C(=O)NC2(CCCCCCC2)C1=O | 7% | 6% | -4% | -25% | i | -26%
COc1cccc2sc(N(Cc3cccnc3)C(=O)c3ccc4c(c3)OCCO4)nc12 | -25% | -14% | nt | 16µM* | nt | ?
Cc1cc(CN(C)Cc2cn(C)nc2-c2ccc(Oc3ccccc3)cc2)on1 | -13% | -24% | nt | 16µM* | i | ?
CCC(=O)Nc1nc2ccccc2n1CCN(CC)CC | -37% | -32% | -2% | -4% | i | 29µM*
COC(C[C@H]1O[C@@H]1[C@H](O)COCc1ccccc1)OC | -2% | 9% | 5% | -9% | i | 2%
O=C(c1cc(-c2ccc(O)cc2)on1)N1CCN(c2ccc(F)cc2)CC1 | -19% | -17% | -18% | ? | ? | 21µM*
COc1ccc(-c2c(-c3ccc(C#N)cc3)oc(=O)c3cc(OC)c(OC)cc23)cc1 | -6% | 4% | 1% | 16µM* | i | ?
Cc1cccc(C(=O)Nc2ccc3oc(-c4ccncc4)nc3c2)c1 | -12% | -11% | nt | 12µM* | nt | 21µM*
CCCCC1C(=O)N(c2ccccc2)N(c2ccc(O)cc2)C1=O (centres undefined) | 8.9µM* | 5.6µM* | 5.6µM* | 0.58µM* | 7.9µM* | 1µM*
